The values that follow come from PubChem BioAssay (NCATS).

Several values for one entry are separate records, joined by “and”; a condition that tells them apart may be missing. Equal entries are not always repeated. Records with an inconclusive call do not appear. Where a structure was tested more than once in an assay, its records may differ in their call. Activity calls are given as the source filed them. Calls come from the whole dose curve; as a rule, active = well fitted curve in the direction sought with a large enough effect; inconclusive = small, poorly fitted or top-dose-only effect, or another doubt; inactive = no such curve, though single readings can be large; an effect the other way counts as inactive or inconclusive.

Experiment [1] can be described thus: Viability qHTS for spleen associated tyrosine kinase inhibitor (SYKi) naive MV4-11 cells (AID 1963823). Note: nearly all actives have a fitted effect of over 40% in size. An outline of the steps: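 Compounds were dispensed acoustically onto plates, MV4-11 cells (SYKi-naive) added at 500 per well, and plates incubated 72 hr at 37 C. CellTiter-Glo was added and luminescence measured after 10 min.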
On the technique in general: Quantitative high-throughput screening tests each substance at several concentrations.

A short description of experiment [2]: Viability qHTS for spleen associated tyrosine kinase inhibitor (SYKi) drug resistant MV4-11 cells (AID 1963824). Note: nearly all actives have a fitted effect of over 35% in size. An outline of the steps:
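SYK inhibitor-resistant MV4-11 AML cells, 500 per well, added to predispensed compounds and incubated 72 hr at 37 C, 5% CO2. Viability measured by CellTiter-Glo luminescence after 10 min at room temperature.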

Experiment [3] can be described thus: Quantitative highthroughput screen to assess conditional lethalithy of NOMO1 cells grown in RPMI1640 with untreated serum (RPMI+s) (AID 1963876).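 For Viability: 100% = DMSO wells and 0% = empty wells without cells.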 Note: nearly all actives have a fitted effect of over 35% in size. An outline of the steps:
(§1)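 Each medium arm—HPLM with 10% dialyzed FBS, or RPMI1640 with 5 mM glucose and 10% untreated or dialyzed FBS—was screened against an 11-point, 3-fold compound titration for 48 h at 37 °C, with CellTiter-Glo luminescence as endpoint.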

A short description of experiment [4]: Quantitative highthroughput screen to assess conditional lethalithy of NOMO1 cells grown in RPMI1640 with dialyzed fetal bovine serum (RPMI+ds) (AID 1963877).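 For Viability: series mostly up to about 46 µM; 100% = DMSO control wells and 0% = empty wells.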 Note: nearly all actives have a fitted effect of over 30% in size. An outline of the steps:
as §1

Experiment [5] is described as follows: Quantitative highthroughput screen to assess conditional lethalithy of P12 Ichikawa cells grown in Human Plasma-Like Medium with dialyzed fetal bovine serum (HPLM+ds) (AID 1963879). For Viability: series mostly up to about 46 µM. Note: nearly all actives have a fitted effect of over 35% in size. The settings on record: Potency: viability. In outline: as §1
Experiment [6] can be described thus: Quantitative highthroughput screen to assess conditional lethalithy of P12 Ichikawa cells grown in RPMI1640 with untreated serum (RPMI+s) (AID 1963881).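 For Viability: series mostly up to about 46 µM; 100% = DMSO wells and 0% = empty wells without cells.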 Note: nearly all actives have a fitted effect of over 35% in size. Conditions: Potency: viability. In outline: as §1
Experiment [7] can be described thus: Cellular viability qHTS for adrenocortical cancer (ACC) cell line SW-13 (AID 1963989).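 For activity (max response): cells grown in serum-free medium with ITS supplement; % is set by controls: 0 for no effect and ±100 for the full control effect.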 Note: nearly all actives have a fitted effect of over 65% in size. The settings on record: SW-13 ACC cells viability, CellTiter-Glo, 48 h; activity (max response): stronger effect = lower value. In outline: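 Here, serum-free SW-13 cultures were dosed up to 46 uM. Following 48 h, ATP-dependent luminescence (CellTiter-Glo) reported viable cells, and logistic modeling produced IC50 values.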

A short description of experiment [8]: Quantitative highthroughput screen to assess conditional lethalithy of P12 Ichikawa cells grown in RPMI1640 with dialyzed fetal bovine serum (RPMI+ds) (AID 1963880).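 For Viability: 100% = DMSO wells and 0% = empty wells on each plate.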 Note: nearly all actives have a fitted effect of over 35% in size. Conditions: Potency: P12-Ichikawa viability. An outline of the steps:
as §1

The nature of experiment [9]: Cellular viability qHTS for adrenocortical cancer (ACC) cell line NCI-H295R (AID 1963990).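 For activity change, negative = viability loss: 0% = DMSO only wells and -100% = full killing with cytotoxic reference compound.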 Note: nearly all actives have a fitted effect of over 60% in size. In outline: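 Viability of NCI-H295R after 48 h of treatment (final up to 46 uM) measured through cellular ATP luminescence.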
Experiment [10] in a line: Quantitative highthroughput screen to assess conditional lethalithy of SEM cells grown in RPMI1640 with unreated serum (RPMI+s) (AID 1963883).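 For Viability: 100% = DMSO wells and 0% = empty wells without cells.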 Note: nearly all actives have a fitted effect of over 35% in size. An outline of the steps:
as §1

A short description of experiment [11]: Quantitative highthroughput screen to assess conditional lethalithy of SEM cells grown in RPMI1640 with dialyzed fetal bovine serum (RPMI+ds) (AID 1963884).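 For Viability: series mostly up to about 46 µM; 100% = DMSO control wells and 0% = empty wells without cells.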 Note: nearly all actives have a fitted effect of over 35% in size. In outline: as §1
Experiment [12] can be described thus: Quantitative highthroughput screen to assess conditional lethalithy of NOMO1 cells grown in Human Plasma-Like Medium with dialyzed fetal bovine serum (HPLM+ds) (AID 1963878).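 For Viability: 100% = DMSO wells and 0% = empty wells on each plate.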 Note: nearly all actives have a fitted effect of over 35% in size. An outline of the steps:
as §1

The nature of experiment [13]: Quantitative highthroughput screen to assess conditional lethalithy of SEM cells grown in Human Plasma-Like Medium with dialyzed fetal bovine serum (HPLM+ds) (AID 1963882). For Viability: series mostly up to about 46 µM. Note: nearly all actives have a fitted effect of over 35% in size. In outline:
as §1
Potency is the fitted concentration of half-maximal effect.

`COc1ccc2c(c1)c(C1=C(c3c[nH]c4ccccc34)C(=O)NC1=O)cn2CCCN(C)C`: the Potency was 0.148 µM (active) in [1], 0.332 µM (active) in [2] and 15.8 µM (active) in experiment [7]. Also, the Potency entry in experiment [3], in [4], in [5] and in experiment [6] was “inactive” in each case.
As for `C[C@@H]1COC(Nc2ccc3ncnc(Nc4ccc(OCc5nccs5)c(Cl)c4)c3c2)=N1`, the Potency in experiment [1] was 4.11 µM (active); in experiment [2], 2.91 µM (active); in experiment [8], 18.7 µM (active); in experiment [7], 15.8 µM (active); in experiment [9], 28.2 µM (active). The Potency entry in experiment [3] and in [4] was “inactive” in each case.
With `Oc1ccc(OCc2ccccc2)cc1`, the Potency in experiment [1] is 5.9 µM (active); in experiment [2], “inactive and 8.33 µM (active)”; in [4], 18.7 µM (active); in experiment [5], 7.43 µM (active); in experiment [6], 3.72 µM (active). Moreover, the Potency entry in experiment [3] and in [9] was “inactive” each time. The activity (max response) in experiment [7] was 12.2% (inactive).
For the molecule `OC[C@H](Cc1ccccc1)Nc1nc(Oc2ccc3c(c2)CCC3)nc2c1ncn2Cc1ccc(-c2ccccc2)cc1`, the Potency in experiment [1] was 13.2 µM (active); in experiment [2] it was 10.5 µM (active). The Potency result in experiment [3], in experiment [4], in experiment [6], in [10] and in [11] was “inactive” each time.
Take `Cc1ccccc1C(=O)c1ccc(Nc2ccc(Br)cc2N)cc1Cl`: the Potency in experiment [1] was 11.8 µM (active) and 13 µM (active); in experiment [2], 16.6 µM (active) and 18.4 µM (active); in experiment [4] it was 20.9 µM (active); in experiment [7], 31.6 µM (active); in experiment [9], 31.6 µM (active). Moreover, in experiment [3], the Potency result is “inactive”.
`Cn1c(=O)c(-c2c(Cl)cccc2Cl)cc2cnc(Nc3cccc(C(=O)O)c3)nc21`: the Potency in experiment [1] is 0.662 µM (active); in [2], 0.259 µM (active); in experiment [10], 14.8 µM (active). Besides, the Potency entry in experiment [3], in experiment [4], in experiment [6] and in experiment [9] was “inactive” each time. For the same molecule, the activity (max response) in experiment [7] was -0.886% (inactive).
On to `Nc1ncnc2nc(-c3ccc(N4CCOCC4)nc3)cc(-c3cccc(Br)c3)c12`, for which the values for the Potency in [1] and in experiment [2] were 4.68 µM (active) and 8.33 µM (active), respectively. The Potency result in experiment [3], in experiment [12], in [5], in [8], in experiment [6] and in experiment [13] was “inactive” throughout. Moreover, the Potency entry in experiment [10], in [11] and in [9] was “inactive” throughout. Further, in [7], the activity (max response) was -17.8% (inactive).
As to `CC(C)c1cc(C(C)C)c(CC(=O)NS(=O)(=O)Oc2c(C(C)C)cccc2C(C)C)c(C(C)C)c1`, the values for the Potency in [1] and in [2] were 11.6 µM (active) and 4.68 µM (active), respectively. Also, the Potency entry in experiment [3], in experiment [12], in experiment [5], in [8], in experiment [6] and in experiment [10] was “inactive” in each case. Moreover, the Potency entry in experiment [11] is “inactive”. The activity (max response) in experiment [7] is -25.2% (inactive).
With `CN1C2CCC1CC(OC(=O)C(CO)c1ccccc1)C2` (configuration not stated), the Potency entry in experiment [1], in experiment [2], in experiment [3], in experiment [4], in [13] and in [10] was “inactive” each time. For the same molecule, the Potency result in [11] and in experiment [9] was “inactive” each time. Also, the activity (max response) in experiment [7] is -20.1% (inactive).
Regarding `COc1ccc2cc([C@H](C)C(=O)O)ccc2c1`, the Potency entry in [1], in [2], in experiment [3], in experiment [4], in [5] and in [6] was “inactive” throughout. In addition, the Potency entry in experiment [9] is “inactive”. Also, the figures for the Potency in experiment [10] and in experiment [11] were 9.35 µM (active) and 10.5 µM (active), respectively.
With `CC(C)(C)OC(=O)Nc1ccc(-c2cc(C(=O)NCCCCCCC(=O)NO)no2)cc1`, the Potency is 1.48 µM (active) in [1]; 1.48 µM (active) in [2]; 8.33 µM (active) in [3]; 8.33 µM (active) in experiment [12]; 2.64 µM (active) in experiment [5]; 1.05 µM (active) in experiment [8]. For the same molecule, the Potency is 2.35 µM (active) in [6]; 3.72 µM (active) in experiment [13]; 1.48 µM (active) in [10]; 1.32 µM (active) in experiment [11]; 15.8 µM (active) in experiment [7]; 2.82 µM (active) in [9].
In the case of `COc1ccc(OC)c(-c2nnc3ccc(-c4ccc(OC)c(O[C@@H]5CCOC5)c4)nn23)c1`, the Potency in experiment [1] was 2.63 µM (active); in [2], 2.95 µM (active); in [7], 5.01 µM (active); in experiment [9] it was 0.501 µM (active). In addition, the Potency result in experiment [3], in [4] and in experiment [11] was “inactive” throughout.
As to `CON(C)C(=O)N1N=C(c2cc(F)ccc2F)S[C@@]1(CCCN)c1ccccc1`, the Potency in experiment [1] was 0.0092 µM (active); in experiment [2], 10.3 nM (active) and 3.3 nM (active); in experiment [3] it was 0.0209 µM (active); in experiment [4] it was 0.0234 µM (active); in [8], 0.0331 µM (active); in experiment [6] it was 0.0209 µM (active). Moreover, the Potency in experiment [13] was 0.0052 µM (active); in [10], 0.0117 µM (active); in [7], 0.0141 µM (active); in [9], 0.0562 µM (active).
Take `O=C(O)CCCc1c[nH]c2ccccc12`: the Potency entry in experiment [1], in experiment [2], in [3], in [12], in experiment [5] and in [8] was “inactive” each time. Moreover, the Potency entry in [6], in experiment [13], in [10], in [11] and in experiment [9] was “inactive” throughout. In addition, the activity (max response) in experiment [7] is 1.46% (inactive).
Take `CNNCc1ccc(C(=O)NC(C)C)cc1`: the Potency result in experiment [1], in [2], in experiment [3], in experiment [4], in experiment [5] and in experiment [9] was “inactive” throughout. Also, in experiment [7], the activity (max response) was 0.571% (inactive) and -4.58% (inactive).
`CCN1CCN(CC(=O)Nc2ccc(-c3cccc4c(=O)cc(N5CCOCC5)oc34)c3sc4ccccc4c23)CC1`: the Potency was 422 nM (active) and 407 nM (active) in experiment [1]; 422 nM (active) and 723 nM (active) in experiment [2]; 4.18 µM (active) in experiment [3]; 3.72 µM (active) in experiment [4]; 1.05 µM (active) in [10]; 1.32 µM (active) in experiment [11]. Also, the figures for the Potency in [7] and in experiment [9] were 9 µM (active) and 7.15 µM (active), respectively. Moreover, the Potency result in experiment [5] was “inactive”.
As for `O=P(O)(O)C(O)(Cn1ccnc1)P(=O)(O)O`, the viability (% of control) in experiment [1] is 79.2% [at 4.97 µM] (inactive). Further, the viability, % of control in experiment [2] is 89.7% [at 4.97 µM] (inactive). Further, the Potency entry in experiment [3], in experiment [12], in experiment [5], in [8], in experiment [6] and in experiment [13] was “inactive” in each case. Also, the Potency entry in [10] and in experiment [11] was “inactive” in each case. The activity (max response) in experiment [7] is -1.67% (inactive). Further, the activity change, negative = viability loss in [9] was -3.44% [at 3.81 µM] (inactive).
